NALP1 yeast inh – blocks the NALP1 inflammasome reconstituted in yeast; S. cerevisiae NALP1/ASC/caspase-1 growth, X-gal OD620, 72 h; inhibition, % at 10 µM; hit rate 0.61% among 280,000; AID 2071; in the data active means inhibition mostly above about 24%, no sharp cut-off; inactive means mostly below about 32%
V-ATPase pH – alters yeast V-ATPase proton transport; S. cerevisiae, pHLuorin cytosolic pH fluorescence; response, % at 10 µM; hit rate 0.37% among 350,000; in the data active means response mostly above about 7.3%, no sharp cut-off; inactive means mostly below about 5.4%; further: actives read high
tim23-1 inh – tim23-1 yeast growth inhibition; S. cerevisiae tim23-1 growth, BacTiter-Glo luminescence, 24 h; inhibition, % at 20 µM; hit rate 1.3% among 330,000; AID 463212;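 active means growth inhibition of the mutant yeast at or above 50%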;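 further: temperature-sensitive mutant grown at 25 °C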
TIM10 inh – growth inhibitors of TIM10 yeast strain; S. cerevisiae TIM10 strain growth, BacTiter-Glo luminescence, 24 h; inhibition, % at 10 µM; hit rate 1.4% among 330,000; AID 463195;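 active means inhibition of 40% or more at the single tested concentration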;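 further: wild-type TIM10 isogenic control strain grown at permissive 25 °C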
NALP3 yeast inh – NALP3 inhibition in yeast; hit rate 0.39% among 330,000; Yeast reconstituted NLRP3/ASC/caspase-1, beta-gal luminescence, 24 h; AID 2825; inhibition, % at 10 µM;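 active means inhibition of 50% or more; inactive means inhibition below 50%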
tim10-1 inh – growth inhibitors of tim10-1 mutant yeast; S. cerevisiae tim10-1 ts strain growth, BacTiter-Glo, 24 h; inhibition, % at 20 µM; hit rate 2.2% among 330,000; AID 463190;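 active means inhibition of at least 40%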;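 further: mutant grown at 25 °C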
TIM10 conf – confirmation of TIM10 yeast growth inhibitors; S. cerevisiae tim10 strain growth, BacTiter-Glo luminescence, 24 h; inhibition, % at 10 µM; hit rate 63% among 4,600; shares compounds with TIM10 inh;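 active means inhibition of yeast growth at or above a set limit in either of two replicates at 10 µM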; further: this counterscreen used the strain with wild-type TIM10
A number is an active result; n = inactive; x = no result shown. A selection: hits, their analogues and other compounds. The true share with any hit is near 4.2%.

SMILES | NALP1 yeast inh | V-ATPase pH | tim23-1 inh | TIM10 inh | NALP3 yeast inh | tim10-1 inh | TIM10 conf
O=C(Nc1ccc(N2CCOCC2)cc1)c1cc(-n2cnnc2)ccc1Cl | n | n | n | 96 | n | n | n
O=c1[nH]c2ccc(Cl)cc2c(-c2ccccc2)c1SC(=S)N1CCCCC1 | n | n | n | 40 | n | n | n
FCCCOc1ccc(/C=N/OCc2ccc(Cl)cc2)cc1 | n | n | n | n | n | n | x
O=C(c1cc(Cl)ccc1[N+](=O)[O-])n1cnc2ccccc21 | n | n | n | 41 | n | n | n
Oc1[nH]c2ccccc2c1N=Nc1ccc(C(F)(F)F)cn1 | n | n | n | 53 | n | n | n
Nc1c(-c2ccc(Cl)cc2)cnn1C1CCS(=O)(=O)C1 (configuration not stated) | n | n | n | n | n | n | x
O=C(Cn1c2ccccc2c(=O)c2cc([N+](=O)[O-])ccc21)Nc1ccccc1Cl | n | n | n | n | n | n | x
CNc1nc(NN)nc(Nc2ccccc2)n1 | n | n | n | 96 | n | n | n
COc1cccc(C(=O)NCC(=O)OC(C)C(=O)NC23CC4CC(CC(C4)C2)C3)c1 (configuration not stated) | x | n | n | n | n | n | x
O=C(C1Cc2ccccc2CN1S(=O)(=O)c1cccs1)N1CCCCCC1 (configuration not stated) | n | n | n | 44.0 | n | n | 33.1
S=c1nc(C23CC4CC(CC(C4)C2)C3)[nH][nH]1 | x | n | n | n | n | n | x
Cc1cc(C)n(-c2nc(NC(C)(C)C)nc(NC(C)(C)C)n2)n1 | n | n | n | 45 | n | n | 43
COc1cc(/C=C/c2cccc[n+]2C)ccc1OCC(=O)Nc1ccccc1C | n | n | n | n | n | n | x
COc1cccc(/C=N/NC(=O)CSc2ccccc2C)c1O | n | n | n | 42.6 | n | n | 53.4
Clc1cccc(Cl)c1CSc1cc2c(nn1)-c1ccccc1CC2 | n | n | n | 40 | n | n | n
CC(=O)Nc1ccc(N/C=C(\C=O)c2nc3ccccc3o2)cc1 | n | n | n | n | n | n | x
CCCN1C(=O)/C(=C/c2ccco2)SC1=Nc1ccc(OC)cc1 | n | n | n | n | n | n | x
O=C(Nc1ccc(Cl)c(Cl)c1)c1ccccc1 | x | n | n | n | n | n | x
Cc1cc(C)cc(OCC(=O)OCC(=O)Nc2cc(C)nn2-c2ccccc2)c1 | x | n | n | 82.9 | n | n | n
Cc1ccc(S(=O)(=O)NC(CC(C)C)C(=O)N2CCCC2)cc1 (configuration not stated) | n | n | n | n | n | n | x
Cc1ccc(C(=O)/C=C/c2ccc3c(c2)OCCO3)c(O)c1 | n | n | n | 52 | n | n | 52
COc1ccc(C(=O)Nc2ccccc2C(=O)Nc2cc(C)ccn2)cc1 | n | n | n | 43 | n | n | 44
CC(C)CCN(C(=O)c1ccncc1)c1c(N)n(Cc2ccccc2)c(=O)[nH]c1=O | x | n | n | n | n | n | x
S=C1NCCNC(=S)NCCOCCOCCOCCN1 | n | n | n | n | n | n | x
COc1ccc(N2CCN(CCCNC(=O)Cn3c(=O)c4cccn4c4ccccc43)CC2)cc1 | n | n | n | 45.8 | n | n | n
SMILES | NALP1 yeast inh | V-ATPase pH | tim23-1 inh | TIM10 inh | NALP3 yeast inh | tim10-1 inh | TIM10 conf
O=[N+]([O-])C(=C1Nc2ccccc2N1)/C(Cl)=C(/Cl)Br | n | n | n | 57.1 | n | n | 41.0
CCOc1cc(-c2cc(-c3ccc(C)o3)nc(N)c2C#N)ccc1O | n | n | n | 43 | n | n | n
O=C(O)c1ccc(CNCc2cccc(Cl)c2)cc1 | n | n | n | n | n | n | x
O=C(/C(=N/N=C/c1ccc(O)c(O)c1O)c1ccccc1)c1ccccc1 | n | n | n | 44.6 | n | n | n
Cc1ccc(S(=O)(=O)N2[C@@H](c3ccc(Br)cc3)C(C(=O)O)=CC[C@H]2c2cccs2)cc1 | x | n | n | 95.5 | n | n | n
CCOC(=O)c1ccccc1NC(=O)c1ccc2c(SCC(=O)O)c3c(nc2c1)CCCC3 | n | n | n | n | n | n | x
Cc1ccc2nc(/C(C#N)=C\c3ccc([N+](=O)[O-])o3)[nH]c2c1 | 52.0 | 85.8 | n | 83.9 | n | n | 95.2
O=C(NC1CC(=O)N(c2cccc(F)c2)C1)C(=O)c1c[nH]c2ccccc12 (configuration not stated) | x | n | n | 97 | n | n | n
COc1ccc(OC)c(-n2c(SCC(N)=O)nnc2-c2c[nH]c3ccccc23)c1 | n | n | n | 97.6 | n | n | n
Cn1cnc2cc(NC(=O)c3ccco3)ccc21 | n | n | n | n | n | n | x
CN(Cc1cccc(F)c1)C(=O)CNS(=O)(=O)c1ccc2ccccc2c1 | n | n | n | n | n | n | x
CCOC(=O)C(NC(C)=O)(N1CCOCC1)C(F)(F)F (configuration not stated) | n | x | n | n | n | n | x
O=S(=O)(c1ccc(F)cc1)N1CCN(c2ccccc2)CC1 | n | n | n | n | n | n | x
COc1ccccc1Nc1nc(NCC2CCCO2)c2ccccc2n1 (configuration not stated) | n | n | n | n | n | n | x
O=C(c1ccco1)N1CCN=C1SCc1cccc(F)c1 | n | n | n | 96 | n | n | n
CCCN1C2CCCC1CC(NC(=O)c1cccc([N+](=O)[O-])c1)C2 (configuration not stated) | n | n | n | n | n | n | x
CCc1ccc(-c2cc(C)no2)cc1S(=O)(=O)N1CCN(c2ccc(OC)cc2)CC1 | n | n | n | n | n | n | x
CCOC(=O)C1C(C(=O)OC)=C(c2ccc(F)cc2)c2ccccc2N1S(=O)(=O)C(F)(F)F (configuration not stated) | x | n | n | n | x | n | x
CC(C)COP(=O)(OCC(C)C)C(Nc1ccccc1)c1ccccc1 (configuration not stated) | n | n | n | 40.8 | n | n | 34.1
O=C(CNC(=O)c1ccccc1)N/N=C/c1cc(Br)ccc1O | n | n | n | n | n | n | x
COC(=O)c1c(N2C(=O)[C@H]3[C@@H](C2=O)[C@]2(C(=O)Nc4ccccc42)N2CCC[C@@H]32)sc(C)c1C | n | x | n | n | n | n | x
O=S(=O)(NCc1ccc2c(c1)OCO2)c1ccc2oc3ccccc3c2c1 | x | n | n | 49 | n | n | 35
CCn1cc(/C=C(\NC(=O)c2cc(OC)c(OC)c(OC)c2)C(=O)NCCN2CCOCC2)c2ccccc21 | n | n | n | 97.4 | n | n | n
CCCc1cc(C(=O)N2CCN(c3ccccc3C)CC2)cs1 | n | n | n | 40 | n | n | 36
Cc1c(NC(C)c2cc(Cl)ccc2O)c(=O)n(-c2ccccc2)n1C (configuration not stated) | n | n | n | n | n | n | x

Screening results as filed in PubChem.
